Assay outcomes from PubChem.
A549 viability: Nrf2 qHTS screen for inhibitors: counterscreen for cytotoxicity; Potency, µM (titrated, usually from 46 µM), for the others: at the top dose activity change, negative = cytotoxicity, actives largely listed as inhibitors; hit rate 0.16% among 390,000; A549 ARE-Fluc cells, CellTiter-Fluor viability, 18-24 h; AID 504648, 2011; further: potency means the concentration at half of the fitted maximal effect; on the % scale 0 is the no-effect control and ±100 the full control effect
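Cytotoxicity counterscreen: CellTiter-Fluor fluorescence was measured in A549 ARE_Fluc cells after 18-24 h of compound exposure in a concentration series. The subsequent BugLite luminescent read reports ARE-luciferase activity.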
Nrf2 activator: qHTS of Nrf2 Activators. AREc32 ARE-luciferase reporter (MCF7-derived line), luminescence, 24 h. Potency, µM (doses to about 46.1 µM), for the others: at the top dose activation, usual class: activators. hit rate 0.31% among 410,000. AID 624171, 2012; further: potency means the concentration at half of the fitted maximal effect; % of control where 0% means no effect; nearly all actives have a fitted effect of over 65% in size
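AREc32 cells carrying an ARE-driven firefly luciferase reporter were seeded at 1000 cells/well in OPTI-MEM with 5% FBS, then exposed to compound for 24 hr at 37 deg C. Luminescence was read with Steady-Glo after 30 min at RT.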
GALK inhibitor: qHTS Assay for Inhibitors of Human Galactokinase (GALK) | P51570 | Purified GALK, Kinase-Glo residual ATP luminescence | Potency, µM (titrated, usually from 57.5 µM), for the others: at the top dose activity change, negative = inhibition, hits mostly inhibitors | hit rate 0.007% among 270,000 | AID 1868, 2009; further: potency means the concentration at half of the fitted maximal effect; on the % scale 0 is the no-effect control and ±100 the full control effect
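Kinase-Glo Plus luminescence measured ATP left after a 1 h room-temperature reaction. The reaction used 5 nM GALK, 100 uM galactose and 35 uM ATP at pH 8.0 (20 mM HEPES, 5 mM MgCl2, 60 mM NaCl, 1 mM DTT, 0.01% BSA).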
miR-21 reporter: qHTS Assay for Modulators of miRNAs and/orActivators of miR-21; HeLa miR-21 FLuc reporter, luciferase, 48 h; Potency, µM (highest dose often 38.3 µM), for inactives: at the top dose activity change, positive = activation, most hits filed as activators; 340,000 tested, under 10 active;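 further: % of control where 0% means no effect; miR-21 action dims this reporter so a rising signal means less miR-21 action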
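HeLa miR-21-FLuc reporter line, endogenous miR-21; 2000 cells/well in DMEM/10% FBS; compound titration up to ~40uM final, 48 h, 37 degree Celsius; luciferase detection reagent, 15 min lysis, CCD luminescence.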
Nrf2 block: Nrf2 qHTS screen for inhibitors; A549 ARE-Fluc reporter, luciferase luminescence, 18-24 h; Potency, µM (titrated, usually from 46 µM), for inactives: at the highest dose activity change, negative = inhibition, hits mostly inhibitors; hit rate 2.1% among 360,000; AID 504444, 2011; further: potency means the concentration at half of the fitted maximal effect; on the % scale 0 is the no-effect control and ±100 the full control effect; nearly all actives have a fitted effect of over 60% in size
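A549 ARE_Fluc cells, 5000/well, 5% FBS OPTI-MEM; compounds in dose-response, 18-24 h at 37 °C/5% CO2; CellTiter-Fluor viability read (Ex 405/Em 525), then BugLite luciferase luminescence = Nrf2 activity.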
PI4K2A inh: qHTS for small molecular inhibitors of PI4K2A; activity change, negative = inhibition, % at 76.9 µM; purified PI4K2A, ADP-Glo luminescence, 1 h; hits give low values; hit rate 0.13% among 420,000; Phosphatidylinositol 4-kinase type 2-alpha (Homo sapiens), Q9BTU6; in the data active means activity change below about -50%; inconclusive means mostly about -30% to -49%;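 further: -100% = wells without enzyme as full effect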
Target sequence (Q9BTU6 whole entry, looked up): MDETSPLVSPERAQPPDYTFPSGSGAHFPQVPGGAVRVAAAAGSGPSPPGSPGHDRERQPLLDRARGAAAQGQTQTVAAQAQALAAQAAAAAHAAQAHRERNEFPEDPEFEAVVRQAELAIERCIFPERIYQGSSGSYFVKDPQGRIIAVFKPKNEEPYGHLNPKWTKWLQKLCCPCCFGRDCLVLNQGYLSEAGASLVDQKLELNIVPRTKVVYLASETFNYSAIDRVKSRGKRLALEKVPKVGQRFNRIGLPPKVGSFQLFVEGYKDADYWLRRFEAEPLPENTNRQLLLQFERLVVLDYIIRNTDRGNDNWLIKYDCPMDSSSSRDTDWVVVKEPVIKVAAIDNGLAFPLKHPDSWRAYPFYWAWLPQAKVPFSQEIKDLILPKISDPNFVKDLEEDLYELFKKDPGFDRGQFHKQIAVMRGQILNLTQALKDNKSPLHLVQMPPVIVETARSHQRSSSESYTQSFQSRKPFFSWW
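PI4K2A activity was measured by ADP-Glo luminescence: enzyme (4 ug/mL stock) and phosphatidylinositol (1.2 mM stock) in Tris pH 7.5/MgCl2/EGTA/Triton X-100 buffer were reacted with ATP (300 microM stock) for one hour at ambient temperature.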
* = called active by the depositor. An excerpt weighted towards active compounds, which were near 2.2% of everything screened. Unless noted, the call rests on the fitted dose curve; in most records, active means well fitted curve in the direction sought with a large enough effect; inconclusive means small, poorly fitted or top-dose-only effect, or another doubt; inactive means no such curve, though single readings can be large; an effect the other way counts as inactive or inconclusive.

What do the screens show for `O=C(COCc1ccccc1)N1CC[C@H]2[C@H](CCCN2Cc2cc(F)cc(F)c2)C1`?
PI4K2A inh: 2

How did CCNS(=O)(=O)c1ccc(CCC(=O)N2CCN(c3ccccc3)CC2)cc1 do in these assays?
A549 viability: -8%; Nrf2 activator: 3%; GALK inhibitor: -5%; miR-21 reporter: -1%; Nrf2 block: inconclusive; PI4K2A inh: -4

Results for Cc1nc(N[C@@H](Cc2ccccc2)C(=O)O)c2oc3ccccc3c2n1 ?
A549 viability: 13%; Nrf2 activator: -1%; GALK inhibitor: 0%; miR-21 reporter: -5%; Nrf2 block: 3%; PI4K2A inh: 10

What do the screens show for `CNc1nc2c(c(=O)n(C)c(=O)n2C)n1Cc1ccccc1`?
A549 viability: -16%; Nrf2 activator: 1%; GALK inhibitor: 0%; miR-21 reporter: 5%; Nrf2 block: 7.3µM*; PI4K2A inh: -2

How did C#CCOCCOCCOCCNc1nc(N2CCN(C(=O)[C@H](CCCCN)n3cc([C@@H](N)C(C)CC)nn3)CC2)nc(N2CCN(C(=O)[C@H](CCCCN)n3cc([C@@H](N)C(C)CC)nn3)CC2)n1 (stereo partly drawn) do in these assays?
PI4K2A inh: -2

How did Clc1nnc(NN=C2CCCC2)c2ccccc12 do in these assays?
A549 viability: -1%; Nrf2 activator: 10µM*; miR-21 reporter: -19%; Nrf2 block: inconclusive; PI4K2A inh: 3

What do the screens show for `Cc1cc(NC(=O)CSc2ncnc3sccc23)no1`?
A549 viability: 6%; Nrf2 activator: 8%; GALK inhibitor: -1%; miR-21 reporter: -3%; Nrf2 block: -5%; PI4K2A inh: -4

What do the screens show for `CCn1nc(C)cc1C(=O)Sc1ccc(Cl)cc1Cl`?
A549 viability: 14%; Nrf2 activator: 1%; GALK inhibitor: 0%; miR-21 reporter: -1%; Nrf2 block: 6%; PI4K2A inh: 15

How did Cc1occc1C(=O)N(C)Cc1nc(-c2ccc(Cl)cc2)no1 do in these assays?
A549 viability: inconclusive; Nrf2 activator: 4%; GALK inhibitor: 4%; miR-21 reporter: -4%; Nrf2 block: 21µM*; PI4K2A inh: -6

Results for c1csc(C2=Nn3c(nnc3-c3ccncc3)SC2)c1 ?
A549 viability: -4%; Nrf2 activator: 3%; GALK inhibitor: 0%; miR-21 reporter: 24%; Nrf2 block: 16µM*; PI4K2A inh: -12

What do the screens show for `COC(=O)c1ccc(NC(=O)CSc2ccc(-c3cccs3)nn2)cc1`?
A549 viability: 9%; Nrf2 activator: 3%; miR-21 reporter: 0%; Nrf2 block: 9%; PI4K2A inh: -3

Results for N#Cc1cccc(NC(=O)OCCN2C(=O)CCC23CCC(c2ccccc2)CC3)c1 (stereo not drawn) ?
PI4K2A inh: 5

How did N/C(=N\OC(=O)c1ccc2ccccc2c1)c1ccccn1 do in these assays?
A549 viability: 2%; Nrf2 activator: 0%; GALK inhibitor: 17%; miR-21 reporter: 21%; Nrf2 block: inconclusive; PI4K2A inh: -58*

Results for CCOc1ccc(Nc2oc(-c3ccc(Cl)cc3)nc2C#N)cc1 ?
A549 viability: 21µM*; Nrf2 activator: 3%; GALK inhibitor: 0%; miR-21 reporter: -26%; Nrf2 block: 2%; PI4K2A inh: 0

What do the screens show for `O=C(Nc1ccc(CN2CCOCC2)cc1)c1ccc(Cl)cc1`?
A549 viability: -18%; Nrf2 activator: 4%; GALK inhibitor: 0%; miR-21 reporter: -26%; Nrf2 block: inconclusive; PI4K2A inh: 4

What do the screens show for `CC1(C)C(/C=C/C=C/C=C/C=C2\N(CCCCS(=O)(=O)O)c3ccc4ccccc4c3C2(C)C)=[N+](CCCCS(=O)(=O)[O-])c2ccc3ccccc3c21`?
A549 viability: inconclusive; Nrf2 activator: 1%; Nrf2 block: inconclusive; PI4K2A inh: -65*

How did COc1cccc(C(c2nnnn2Cc2ccco2)N2CCN(c3cccc(C)c3C)CC2)c1OC (stereo not drawn) do in these assays?
A549 viability: 1%; Nrf2 activator: 0%; GALK inhibitor: 2%; miR-21 reporter: 15%; Nrf2 block: 23µM*; PI4K2A inh: 1

Results for Nc1c(N(CCC2=CCCCC2)C(=O)Cc2ccc(F)cc2)c(=O)[nH]c(=O)n1Cc1ccccc1 ?
A549 viability: -11%; Nrf2 activator: 3%; Nrf2 block: inconclusive; PI4K2A inh: 0

How did COc1cccc(OC)c1NC(=O)OCCN1CCCC12CCC(c1ccccc1)CC2 (stereo not drawn) do in these assays?
PI4K2A inh: -3

Results for Cc1ccc2[nH]c3c(NCc4ccccc4)ncnc3c2c1 ?
A549 viability: 18µM*; Nrf2 activator: 4%; GALK inhibitor: 2%; miR-21 reporter: 3%; Nrf2 block: 5.2µM*; PI4K2A inh: -2

What do the screens show for `Cc1noc(-c2ccc(Cl)cc2)c1C(=O)O/N=C(\N)c1ccc(C(C)(C)C)cc1`?
A549 viability: inconclusive; Nrf2 activator: 2%; GALK inhibitor: -2%; miR-21 reporter: inconclusive; Nrf2 block: inconclusive; PI4K2A inh: -2

How did CC1CCc2c(cc(-c3ccccc3)n2-c2ccc(C(=O)NC(C)C)cc2)C1 (stereo not drawn) do in these assays?
A549 viability: inconclusive; Nrf2 activator: 2.8µM*; miR-21 reporter: -7%; Nrf2 block: inconclusive; PI4K2A inh: 1

How did NCC(=O)Nc1cccc(-c2nn3c(=O)cc(N4CCNCC4)nc3s2)c1 do in these assays?
A549 viability: -1%; Nrf2 block: 11%

How did CCOC(=O)c1ccc(N2C(=O)c3[nH]nc(-c4ccccc4)c3C2c2ccc(CC)cc2)cc1 (stereo not drawn) do in these assays?
A549 viability: inconclusive; Nrf2 activator: -1%; miR-21 reporter: inconclusive; Nrf2 block: 18µM*; PI4K2A inh: -1

Results for COc1ccc(Cl)cc1C(=O)O/N=C(\N)c1ccc(Cl)cc1 ?
A549 viability: 4%; Nrf2 activator: 7.9µM*; miR-21 reporter: -7%; Nrf2 block: inconclusive; PI4K2A inh: 2

What do the screens show for `Clc1ccc([C@H]2OC[C@@]3(CNC4CCCCC4)CS[C@H](c4ccc(Cl)cc4)N23)cc1`?
PI4K2A inh: -5

How did COc1ccc(NC(=O)CSc2nnc(C)c3ccccc23)cc1 do in these assays?
A549 viability: -3%; Nrf2 activator: inconclusive; GALK inhibitor: -1%; miR-21 reporter: -8%; Nrf2 block: 19%; PI4K2A inh: -4

How did O=C(/C=C/c1cn(-c2ccccc2)nc1-c1cccnc1)N1CCCC1 do in these assays?
A549 viability: inconclusive; Nrf2 activator: 4%; GALK inhibitor: 0%; miR-21 reporter: 13%; Nrf2 block: -18%; PI4K2A inh: 7

Results for Cc1ccc(NC(=O)C2CCN(S(=O)(=O)c3ccc(N4CCCC4=O)cc3)CC2)cc1Cl ?
A549 viability: -5%; Nrf2 activator: 0%; GALK inhibitor: 1%; miR-21 reporter: 27%; Nrf2 block: 10µM*; PI4K2A inh: -4
